Measured values published in PubChem BioAssay (NCATS).
Records with an inconclusive call do not appear. Where a call stands in place of a potency, no number is given. The source made the active and inactive calls. Calls come from the whole dose curve; as a rule, active = well fitted curve in the direction sought with a large enough effect; inconclusive = small, poorly fitted or top-dose-only effect, or another doubt; inactive = no such curve, though single readings can be large; an effect the other way counts as inactive or inconclusive.

Key:
[1] = test system: WaGa; assay: qHTS assay to identify novel small-molecules to repurpose for Merkel cell carcinoma treatment (AID 1296009); conditions: MCC and control cell lines, CellTiter-Glo viability, 72 h; series mostly up to 46 µM; note: nearly all actives have a fitted effect of over 60% in size; note: potency is the fitted concentration of half-maximal effect
Outline: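 Cells exposed to NPC (8-point) and MIPE (11-point) compound dilutions for 72 hr at 37 degree celsius; viability read by CellTiter-Glo luminescence, normalized to no-cell and DMSO in-plate controls.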

[2] = test system: C33A; assay: Primary qHTS to identify gynecologic anti-cancer compounds using libraries of approved drugs and bioactive compounds (AID 1345084); conditions: Gynecologic cancer cell panel viability, ATPlite luminescence, 48 h; series mostly up to 57.5 µM; note: nearly all actives have a fitted effect of over 55% in size
Outline: (§1)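 48 h compound exposure at 37 C, 5% CO2; five-point qHTS. ATPlite luminescence readout of cell ATP.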

[3] = test system: CAOV3; assay: as above; conditions: Gynecologic cancer cell panel viability, ATPlite luminescence, 48 h; series mostly up to 57.5 µM
Outline: as §1

[4] = test system: CASKI; assay: as above; conditions: Gynecologic cancer cell panel viability, ATPlite luminescence, 48 h; series mostly up to 57.5 µM
Outline: as §1

[5] = test system: Es-2; assay: as above; conditions: Gynecologic cancer cell panel viability, ATPlite luminescence, 48 h; series mostly up to 57.5 µM
Outline: as §1

[6] = test system: HeLa; assay: as above; conditions: Gynecologic cancer cell panel viability, ATPlite luminescence, 48 h; series mostly up to 57.5 µM
Outline: as §1

[7] = test system: Hek293T; assay: as above; conditions: Gynecologic cancer cell panel viability, ATPlite luminescence, 48 h, control line for the selectivity index; series mostly up to 57.5 µM
Outline: as §1

[8] = test system: JEG-3; assay: as above; conditions: Gynecologic cancer cell panel viability, ATPlite luminescence, 48 h; series mostly up to 57.5 µM
Outline: as §1

[9] = test system: OV90; assay: as above; conditions: Gynecologic cancer cell panel viability, ATPlite luminescence, 48 h; series mostly up to 57.5 µM
Outline: as §1

[10] = test system: PA-1; assay: as above; conditions: Gynecologic cancer cell panel viability, ATPlite luminescence, 48 h; series mostly up to 57.5 µM
Outline: as §1

**Q.** CN[C@@H](C)[C@H](O)c1ccccc1 was tested. Which Potency [1] did it give?
**A.** inactive

**Q.** What about the Potency [2] of the same compound?
**A.** inactive

**Q.** And the Potency [3]?
**A.** inactive

**Q.** What about the Potency [4] of the same compound?
**A.** inactive

**Q.** And the Potency [5]?
**A.** inactive

**Q.** And the Potency [6]?
**A.** inactive

**Q.** And the Potency [7]?
**A.** inactive

**Q.** And the Potency [8]?
**A.** inactive

**Q.** What about the Potency [9] of the same compound?
**A.** inactive

**Q.** What about the Potency [10] of the same compound?
**A.** inactive

**Q.** How did the Potency [1] turn out when CN1[C@H]2CC(O)C[C@H]1[C@H]1O[C@H]12 (stereo partly specified) was run?
**A.** inactive

**Q.** How did the Potency [1] turn out when O=c1[nH]c2ccccc2n1C1CCN(Cc2ccc(-c3[nH]c4cc5ncnc5cc4nc3-c3ccccc3)cc2)CC1 was run?
**A.** inactive

**Q.** How did the Potency [1] turn out when CC=C(C)C(=O)O[C@H]1C(C)=C2[C@@H]3OC(=O)[C@@](C)(O)[C@@]3(O)[C@@H](OC(=O)CCC)C[C@](C)(OC(C)=O)[C@@H]2[C@@H]1OC(=O)CCCCCCC was run?
**A.** 1660 nM (active)

**Q.** For C[C@H]1CCCC=CC2C[C@H](O)C[C@@H]2[C@H](O)C=CC(=O)O1 (stereo partly specified), which Potency [1] is on record?
**A.** inactive

**Q.** With CCOC(=O)c1cncn1[C@H](C)c1ccccc1 as the compound, how does the Potency [1] read?
**A.** inactive

**Q.** For Clc1ccccc1C(c1ccccc1)(c1ccccc1)n1cccn1, which Potency [1] is on record?
**A.** inactive

**Q.** Which Potency [1] does the source give for N=c1c2c(-c3ccccc3)c(-c3ccccc3)n(Cc3ccccc3)c2ncn1C1CCC(O)CC1 (stereo unspecified) here?
**A.** 2640 nM (active)

**Q.** For C=C[C@@H]1CN2CCC1C[C@@H]2[C@@H](O)c1ccnc2ccccc12 (stereo partly specified), which Potency [1] is on record?
**A.** inactive

**Q.** Which Potency [1] does the source give for CCOC(=O)c1c(C(C#N)=CN)c2ccc(Cl)c(Cl)c2n1C here?
**A.** inactive

**Q.** Which Potency [1] does the source give for COC[C@H]1OC(=O)c2coc3c2[C@@]1(C)C1=C(C3=O)[C@@H]2CC[C@H](O)[C@@]2(C)C[C@@H]1OC(C)=O here?
**A.** 10500 nM (active)

**Q.** CC(C)(O)C=CC(=O)[C@](C)(O)[C@H]1[C@H](O)C[C@]2(C)[C@@H]3CC=C4[C@@H](C=C(O)C(=O)C4(C)C)[C@]3(C)C(=O)C[C@@]12C was tested. Which Potency [1] did it give?
**A.** 93.5 nM (active)

**Q.** Which Potency [1] does the source give for Nc1c(Cl)c(Cl)c(Cl)c(Cl)c1Cl here?
**A.** inactive

**Q.** What about the Potency [2] of the same compound?
**A.** inactive

**Q.** What about the Potency [3] of the same compound?
**A.** inactive

**Q.** What about the Potency [4] of the same compound?
**A.** inactive

**Q.** And the Potency [5]?
**A.** inactive

**Q.** What about the Potency [6] of the same compound?
**A.** inactive

**Q.** What about the Potency [7] of the same compound?
**A.** inactive

**Q.** And the Potency [8]?
**A.** inactive

**Q.** What about the Potency [9] of the same compound?
**A.** inactive

**Q.** What about the Potency [10] of the same compound?
**A.** inactive

**Q.** With O=[N+]([O-])c1ncc[nH]1 as the compound, how does the Potency [1] read?
**A.** inactive

**Q.** For Oc1ccc2c3c1O[C@H]1c4[nH]c5c(c4C[C@@]4(O)[C@@H](C2)N(CC2CC2)CC[C@]314)C[C@@]1(O)[C@H]2Cc3ccc(O)c4c3[C@@]1(CCN2CC1CC1)[C@H]5O4, which Potency [1] is on record?
**A.** inactive

**Q.** Which Potency [1] does the source give for CC(=O)OCC1=C(C(=O)O)N2C(=O)[C@@H](N)[C@@H]2SC1 here?
**A.** inactive

**Q.** Which results are given for CC(O)CN1CCN(CC(=O)[O-])CCN(CC(=O)[O-])CCN(CC(=O)[O-])CC1.[Gd+3] (stereo unspecified)?
**A.** Potency [1]: inactive; Potency [2]: inactive; Potency [3]: inactive; Potency [4]: inactive; Potency [5]: inactive; Potency [6]: inactive; Potency [7]: inactive; Potency [8]: inactive; Potency [9]: inactive; Potency [10]: inactive

**Q.** With COc1cc2cc(c1Cl)N(C)C(=O)C[C@H](OC(=O)C(C)C)[C@]1(C)O[C@H]1[C@H](C)[C@@H]1C[C@@](O)(NC(=O)O1)[C@H](OC)C=CC=C(C)C2 as the compound, how does the Potency [1] read?
**A.** inactive

**Q.** With C[C@]12Cc3cn[nH]c3C[C@@H]1CC[C@@H]1[C@H]2CC[C@@]2(C)[C@H]1CC[C@]2(C)O as the compound, how does the Potency [1] read?
**A.** inactive

**Q.** For CC1=C(C(=O)O)N2C(=O)[C@@H](N)[C@H]2SC1, which Potency [1] is on record?
**A.** inactive

**Q.** What about the Potency [2] of the same compound?
**A.** inactive

**Q.** What about the Potency [3] of the same compound?
**A.** inactive

**Q.** What about the Potency [4] of the same compound?
**A.** inactive

**Q.** What about the Potency [5] of the same compound?
**A.** inactive

**Q.** What about the Potency [6] of the same compound?
**A.** inactive

**Q.** And the Potency [7]?
**A.** inactive

**Q.** What about the Potency [8] of the same compound?
**A.** inactive

**Q.** What about the Potency [9] of the same compound?
**A.** inactive

**Q.** And the Potency [10]?
**A.** inactive

**Q.** C[C@]12CC[C@H]3[C@@H](CCC4=CC(=O)CC[C@@]43C)[C@H]1CC[C@H]2OC(=O)CCC1CCCC1 was tested. Which Potency [1] did it give?
**A.** inactive

**Q.** OCCCBr was tested. Which Potency [1] did it give?
**A.** inactive

**Q.** And the Potency [2]?
**A.** inactive

**Q.** And the Potency [3]?
**A.** inactive

**Q.** And the Potency [4]?
**A.** inactive

**Q.** And the Potency [5]?
**A.** inactive

**Q.** What about the Potency [6] of the same compound?
**A.** inactive

**Q.** And the Potency [7]?
**A.** inactive

**Q.** And the Potency [8]?
**A.** inactive

**Q.** What about the Potency [9] of the same compound?
**A.** inactive

**Q.** How did the Potency [1] turn out when C=C[C@@H]1CN2CCC1C[C@H]2[C@H](O)c1ccnc2ccccc12 (stereo partly specified) was run?
**A.** inactive

**Q.** How did the Potency [1] turn out when CC[C@@H](C(N)=O)N1CCCC1=O was run?
**A.** inactive

**Q.** What does the source list for c1cc2ccc3cccc4ccc(c1)c2c34?
**A.** Potency [1]: inactive; Potency [2]: inactive; Potency [3]: inactive; Potency [4]: inactive; Potency [5]: inactive; Potency [6]: inactive; Potency [7]: inactive; Potency [8]: inactive; Potency [9]: inactive; Potency [10]: inactive

**Q.** With C#CC1(O)CCC2C3CCC4=CC(=O)CCC4(C)C3CCC21C (stereo unspecified) as the compound, how does the Potency [1] read?
**A.** inactive

**Q.** Which Potency [1] does the source give for C[C@](O)(COc1ccc(C#N)cc1)C(=O)Nc1ccc(C#N)c(C(F)(F)F)c1 here?
**A.** inactive

**Q.** CCC(=O)OC1CCC2C3CCC4=CC(=O)CC[C@@]4(C)C3CC[C@]12C (stereo partly specified) was tested. Which Potency [1] did it give?
**A.** inactive

**Q.** Which Potency [1] does the source give for CSCC[C@@H](NC(=O)[C@@H](Cc1ccccc1)NC(=O)CNC(=O)CNC(=O)[C@@H](N)Cc1ccc(O)cc1)C(=O)O here?
**A.** inactive

**Q.** What does the source list for CC[N+]1(CCOC(=O)C(O)(c2ccccc2)c2ccccc2)CCCCC1?
**A.** Potency [1]: inactive; Potency [2]: inactive; Potency [4]: inactive; Potency [5]: inactive; Potency [6]: inactive; Potency [7]: inactive; Potency [8]: inactive; Potency [9]: inactive; Potency [10]: inactive

**Q.** Nc1ccc(Cl)cc1 was tested. Which Potency [1] did it give?
**A.** inactive

**Q.** And the Potency [2]?
**A.** inactive

**Q.** And the Potency [4]?
**A.** inactive

**Q.** And the Potency [5]?
**A.** inactive

**Q.** And the Potency [6]?
**A.** inactive

**Q.** What about the Potency [7] of the same compound?
**A.** inactive

**Q.** And the Potency [8]?
**A.** inactive

**Q.** What about the Potency [10] of the same compound?
**A.** inactive

**Q.** What does the source list for O=C(O)c1cc(Oc2ccc(C(F)(F)F)cc2Cl)ccc1[N+](=O)[O-]?
**A.** Potency [1]: inactive; Potency [2]: inactive; Potency [4]: inactive; Potency [5]: inactive; Potency [6]: inactive; Potency [9]: inactive; Potency [10]: inactive
